Bioassay records from PubChem BioAssay.
ALDH1A1 block: ALDH1A1 (human) enzyme inhibition | P00352 | Purified ALDH1A1, NADH fluorescence, propionaldehyde substrate | Potency, µM (series often up to 75.3 µM), usual class: inhibitors | 220,000 compounds, 7.3% hits | AID 1030
KDM4E inh: inhibitors of human JMJD2E histone demethylase. Potency, µM (top dose mostly 57.1 µM), hits mostly inhibitors. JMJD2E catalytic domain, FDH-coupled NADH fluorescence (FDH is formaldehyde dehydrogenase). B2RXH2. 230,000 compounds, 1.6% hits; note: nearly all actives have a fitted effect of over 50% in size
Tau fibril ThT: tau fibrillization inhibition (ThT binding); AID 1460; Potency, µM (series often up to 57.4 µM), actives largely listed as inhibitors; 270,000 compounds, 2.1% hits; P10636; recombinant tau K18 P301L, heparin-induced fibrillization, ThT fluorescence; active = well fitted curve in the direction sought with a large enough effect; inconclusive = small, poorly fitted or top-dose-only effect, or another doubt; inactive = no such curve, though single readings can be large; an effect the other way counts as inactive or inconclusive; note: nearly all actives have a fitted effect of over 55% in size
Target sequence (P10636 561-689 P618L limits assumed): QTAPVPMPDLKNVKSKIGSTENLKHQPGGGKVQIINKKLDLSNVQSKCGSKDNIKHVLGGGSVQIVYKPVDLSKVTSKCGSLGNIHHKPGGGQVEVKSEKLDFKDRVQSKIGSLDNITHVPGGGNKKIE
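Using a mix of unlabeled (15 uM) and Alexa 594-labeled (0.24 uM) tau K18 P301L, heparin-triggered fibrillization over 6 hr at 37 C was scored by ThT fluorescence.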
Tau fibril FP: tau fibrillization inhibition (FP) | 280,000 compounds, 0.39% hits | AID 1468 | K18 P301L tau heparin fibrillization, Alexa594 FP, 6 h | Potency, µM (doses to about 57.7 µM), actives largely listed as inhibitors | P10636; active = well fitted curve in the direction sought with a large enough effect; inconclusive = small, poorly fitted or top-dose-only effect, or another doubt; inactive = no such curve, though single readings can be large; an effect the other way counts as inactive or inconclusive; note: nearly all actives have a fitted effect of over 55% in size
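Steps: dispense K18 P301L tau (15 uM plus 0.24 uM Alexa 594 tracer, final) in pH 7 sodium acetate; add compound; add heparin (20 uM final); incubate 6 hr, 37 C; add ThT (30 uM final); after 1 hr ambient, read FP.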
HPGD block: inhibitors of human 15-hydroxyprostaglandin dehydrogenase (HPGD); 150,000 compounds, 4.3% hits; Potency, µM, usual class: inhibitors; P15428; purified HPGD, NADH fluorescence kinetic, PGE2 substrate
Target sequence (P15428 whole entry, looked up): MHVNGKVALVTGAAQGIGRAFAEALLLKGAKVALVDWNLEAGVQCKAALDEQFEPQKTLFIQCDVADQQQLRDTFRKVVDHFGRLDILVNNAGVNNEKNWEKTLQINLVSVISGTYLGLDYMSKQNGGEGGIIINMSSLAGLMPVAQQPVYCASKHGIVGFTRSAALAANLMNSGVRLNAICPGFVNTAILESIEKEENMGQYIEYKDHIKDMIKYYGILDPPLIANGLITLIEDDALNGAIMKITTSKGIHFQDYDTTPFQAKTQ
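NADH formation kinetics: reaction with 30 uM PGE2 and 1 mM NAD+ (final), 20 nM enzyme, Tris-HCl pH 8 with Tween 20, after 15 min compound preincubation at room temperature. Fluorescence change, last versus first of five reads.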
Tau fluor cs: counter-screen for tau fibril formation inhibitors. AID 1463. tau K18 P301L (four-repeat tau fragment) Alexa594 fluorescence, heparin fibrillization. 280,000 compounds, 0.93% hits. Potency, µM (series often up to 57.7 µM); active = well fitted curve in the direction sought with a large enough effect; inconclusive = small, poorly fitted or top-dose-only effect, or another doubt; inactive = no such curve, though single readings can be large; an effect the other way counts as inactive or inconclusive; note: nearly all actives have a fitted effect of over 55% in size
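Human K18 P301L tau (15 uM unlabeled plus 0.24 uM Alexa 594-labeled, final) in 100 mM sodium acetate pH 7 was mixed with compound and 20 uM heparin and incubated 6 hr at 37 C.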
Hits are given with their value; . = inactive; ? = inconclusive; / = no result shown; [ ] = dose if it differs, or a comment. A selection: hits, their analogues and other compounds. The true share with any hit is near 9.9%. Unless noted, calls come from the whole dose curve; as a rule, active = well fitted inhibition curve with a large enough effect (not every such curve was filed as active); inconclusive = small, poorly fitted or top-dose-only effect, or another doubt; inactive = no such curve, though single readings can be large or run the other way.

SMILES	ALDH1A1 block	KDM4E inh	Tau fibril ThT	Tau fibril FP	HPGD block	Tau fluor cs
CC[C@@H]1C(c2cccc(C)c2)=NN(c2ccc(Br)cc2)[C@H]1C(=O)N1CCOC1=O	?	/	?	.	?	8.91µM[quencher]
Cn1cnc2nc(NCCO)nc(NCc3ccccc3)c21	.	/	.	.	/	.
O=C(COc1ccccc1Br)NCc1ccco1	?	?	.	.	25µM	.
Cc1c(C(=O)N2CCN(c3cccc(Cl)c3)CC2)cccc1[N+](=O)[O-]	?	.	.	.	/	.
Cc1cccc(C2C=C(c3ccc(C)c(C)c3)Nc3nnnn32)c1 (stereo not given)	/	/	.	.	/	.
N#Cc1c(Nc2ccccc2)s[nH]c1=O	/	.	/	15.8µM	/	?
O=C1CC(Sc2ncccn2)C(=O)N1c1ccccc1C(F)(F)F (stereo not given)	20µM	.	.	.	.	.
COc1ccc(N2CCN(C(=O)C3CCN(S(=O)(=O)c4ccccc4)CC3)CC2)cc1	.	.	.	.	/	.
COc1ccc(C(=O)N/N=C/c2sc3ccccc3c2O)cc1	.	35.5µM	1.78µM	.	.	?
CCN(CC)S(=O)(=O)c1ccc(C(=O)N2CCc3ccccc32)cc1	5µM	.	.	.	/	.
COc1ccc(CNC(=O)c2cc3cccc4c3n2CC(C)S4)cc1 (stereo not given)	/	/	.	.	/	?
Cc1ccc(S(=O)(=O)NCC2CCC(C(=O)NCc3cccnc3)CC2)cc1 (stereo not given)	6.31µM	.	.	.	/	.
COc1ccc(CN2C(=O)c3c(c(C)n(C)c3C)C2C(=O)NC2CCC(C)CC2)cc1 (stereo not given)	0.794µM	.	.	.	/	.
O=C1c2c(O)cc(O)cc2O[C@H](c2ccc(O)c(O)c2)[C@@H]1O	/	14µM	?	.	/	.
Cc1cc2cc(CNC(=O)c3ccco3)ccc2n1C	/	.	?	.	/	.
C#CCOCCCC(=O)O	.[13.5 µM]	/	/	/	.	/
O=C(NCCn1cc(SCc2ccc(C(F)(F)F)cc2)c2ccccc21)c1cccs1	/	/	?	.	/	5.62µM[quencher]
O=C(Cc1ccccc1F)OCC(=O)N1CCN(C(=O)c2ccco2)CC1	?	.	.	.	/	.
O=C(CSc1ccccn1)Nc1ccc(NC(=O)CSc2ccccn2)cc1	.	.	.	.	/	.
COc1ccc(NC(=S)NC(=O)c2ccccc2Cl)cc1	13µM	.	.	.	/	.
CC(=O)NC1Sc2ccccc2N=C1c1ccccc1 (stereo not given)	25.1µM	?	?	.	?	.
CN(C)C(=O)c1ccc(NC(=O)c2ccccc2Sc2ccccc2C#N)cc1	.	.	.	?	18µM	.
O=C(NCC(c1cccnc1)N1CCN(c2ccc(F)cc2)CC1)c1ccc(F)cc1 (stereo not given)	31.6µM	.	.	.	.	.
CC(C)Cn1cc(C(=O)N2CCN(c3cccc(Cl)c3)CC2)c2c3ccccc3n(C)c2c1=O	/	/	.	.	/	.
c1ccc(-c2nc(CSc3nnnn3-c3ccccc3)cs2)cc1	14µM	.	.	.	.	.
SMILES	ALDH1A1 block	KDM4E inh	Tau fibril ThT	Tau fibril FP	HPGD block	Tau fluor cs
COc1ccc(C(=O)NNC(=O)CN2CCC(n3nnc4cc(F)ccc43)CC2)cc1	.	.	.	.	.	.
COc1cc(OC)c(NC(=O)C2=C(C)C(=O)OC23CCCCCC3)cc1Cl	/	/	.	.	/	.
COC(=O)c1ccsc1NC(=O)CN1CCN(Cc2ccc3c(c2)OCO3)CC1	.	.	.	.	.	.
CCOc1ccc(S(=O)(=O)N(C)c2ccc(OCC(=O)Nc3nc(-c4cc(OC)ccc4OC)cs3)cc2)cc1	.	.	.	.	.	.
Cc1cc2c(=O)n(Cc3ccco3)c(SCC(=O)NCc3ccco3)nc2s1	7.9µM	.	.	.	.	.
CC(C)(O)C#Cc1ccc(CN2CCCC(CO)(Cc3cccc(Cl)c3)C2)cc1 (stereo not given)	.	.	.	.	/	.
Cc1cccc2cc(CN(Cc3cccs3)Cc3nnnn3Cc3ccccc3)c(=O)[nH]c12	2.82µM	.	.	.	.	.
CCNc1nc(CN2CCOCC2)nc2sc3c(c12)CCC3	?	?	.	.	.	.
CC1=NN(c2ccc([N+](=O)[O-])cc2)C(=O)C1[N+](=O)[O-] (stereo not given)	?	.	12.6µM	.	.	?
CCC12CCCN3CCC4(C(=C(C(=O)OC)C1)Nc1ccccc14)C32 (stereo not given)	20µM	?	.	.	.	.
Cc1ccsc1C1C(C#N)=C(N)N(N(C)C)C2=C1C(=O)CCC2 (stereo not given)	14µM	.	.	.	/	.
O=C(CSC(=S)N1CCCCC1)c1ccccc1	32µM	.	.	.	/	.
Cc1cc(-c2ccco2)c(C#N)c2nc3ccccc3n12	?	?	.	.	.	.
Cc1nc(N2CCN(C(=O)c3ccco3)CC2)c2oc3ccccc3c2n1	28.2µM	.	?	.	.	.
Cc1cc2cc(CNC(=O)NC3CCCCC3)ccc2n1C	.	.	.	.	28.2µM	.
CCOc1ccc(C(=O)CN2CCN(S(=O)(=O)c3ccc(OC)cc3)CC2)cc1	20µM	.	.	.	.	.
CCC(=O)N1CCN(c2ccc(NC(=O)c3ccc([N+](=O)[O-])o3)cc2)CC1	.	.	3.2µM	.	/	.
Cc1cc(N2CCN(C(=O)c3ccco3)CC2)nc(-c2ccccc2)n1	6.31µM	.	.	.	.	.
CCCC(C)c1nnc(NC(=O)c2cc(C(=O)OC)cc([N+](=O)[O-])c2)s1 (stereo not given)	7.94µM	.	.	.	11.2µM	.
COc1ccc(N(Cc2cc(=O)[nH]c3ccccc23)C(=O)c2ccco2)cc1	14.1µM	.	.	.	.	.
O=C(Cn1cc(SCc2ccccc2Cl)c2ccccc21)N1CCCCCC1	/	/	.	.	/	.
O=C(COC(=O)c1cnc(Cl)c(Cl)c1)Nc1ccc(S(=O)(=O)N2CCCC2)cc1	?	.	.	?	.	?
COc1ccc(NC(=S)N(CCCN2CCOCC2)Cc2cn(C)c3ccccc23)cc1	0.56µM	.	.	.	.	.
Clc1ccc(CSc2nc(NCCc3ccccc3)c3ccccc3n2)cc1	/	/	.	.	/	.
Cc1cccc(CCNC(=O)C2CCN(S(=O)(=O)c3ccccc3)CC2)c1	.	.	.	.	/	.
COc1cccc(/C=C/C(=O)Nc2ccc3nc(N4CCN(C)CC4)cc(C)c3c2)c1OC	/	/	5.01µM	.	/	8.91µM[quencher]
Cc1csc(NC(=O)Cc2c[nH]c3ccccc23)n1	.	.	.	.	.	.
Cc1cc(N=NC(=O)c2ccccc2O)c2ccccc2c1O	.	.	14µM	?	/	?
